Source: PubChem BioAssay (NCATS)
Records with an inconclusive call do not appear. Calls of active or inactive are those of the source. Unless noted, the call rests on the fitted dose curve; in most records, active means well fitted curve in either direction with a large enough effect (not every such curve was filed as active); inconclusive means small, poorly fitted or top-dose-only effect, or another doubt; inactive means flat fitted curve, though single readings scatter.

Columns and labels:
[1] = target: Lysosomal acid glucosylceramidase (Homo sapiens) (UniProt P04062); experiment: Glucocerebrosidase-p2 (AID 348; in the data active means potency below about 10 µM; further: potency means the concentration at half of the fitted maximal effect); details: purified GBA, blue fluorogenic substrate, 40 min
In short: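 Compounds titrated from 0.6 nM upwards against 0.2 nM enzyme in pH 5.9 citric acid/KH2PO4, taurocholate, tween-20; blue fluorogenic substrate 80 uM, 40 min room temperature, stopped and read Ex 365/Em 440 for AC50.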

[2] = AP1 Signaling Pathway (AID 357); details: ME-180 AP-1-bla reporter, EGF-induced, beta-lactamase ratio, 5 h; at 7.69 µM (top of the series) unless noted;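 further: ME-180 reporter cells stimulated with EGF at its EC50 level; on the % scale 0 is the no-effect control and ±100 the full control effect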
In short: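 In this screen, ME-180 cells in Opti-MEM with 0.5% dialyzed FBS received EC50 EGF and compound titrations for 5 h. AP-1 reporter beta-lactamase was detected via CCF4 ratio, giving AC50 for positive and negative modulators.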

[3] = target: Cytochrome P450 1A2 (Homo sapiens) (UniProt P05177); experiment: p450-cyp1a2 (AID 410; calls by dose curve; further: potency means the concentration at half of the fitted maximal effect;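 on activity change, negative = inhibition: -100% = full effect of reference inhibitor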); details: recombinant CYP1A2, luciferin-ME demethylation, luminescence; series mostly up to 57 µM
In short: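 Human CYP1A2 (20nM) demethylated Luciferin-ME at its Km (100uM) in 100mM KPO4. After 10 min compound preincubation, NADPH regeneration ran the reaction 60 min at room temperature. Luciferin was read by luminescence, normalized to 57 uM furafylline.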

[4] = NFAT Signaling Pathway (AID 444); details: Jurkat NFAT-bla M1, carbachol, beta-lactamase ratio, 5 h; at 7.69 µM (top of the series) unless noted;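 further: carbachol stimulus at about its EC50 of 1 µM final; on the % scale 0 is the no-effect control and ±100 the full control effect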
In short: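 Jurkat cells carrying an NFAT-driven β-lactamase reporter and co-transfected muscarinic M1 receptor were treated with compound plus carbachol (1 uM final, an EC50 level) for 5 h at 37 °C. CCF4 loading followed for 1 h at RT; 460/530 nm ratio gave %activity.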

[5] = Stat Signaling Pathway (AID 446); details: ME-180 SIE beta-lactamase reporter, IL-6 stimulated, 5 h; at 7.69 µM (top of the series) unless noted;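 further: ME-180 cervical cancer cells given 40 pM IL-6 alongside compound; SIE-controlled beta-lactamase reporter measured as 460/530 nm FRET emission ratio; on the % scale 0 is the no-effect control and ±100 the full control effect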
In short: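 ME-180 SIE-bla cells; overnight plating; cpd + IL-6 40 pM, 5 h, 37 C; LiveBLAzer 2.5 h RT; 460/530 nm emission ratio. Normalized to 300 pM IL-6 and 125 nM JAK inhibitor controls.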

[6] = target: Glucocorticoid receptor (Homo sapiens) (UniProt P04150); experiment: GR-GFP Redistribution (AID 450;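 active means compounds whose dose series gives a full or clear partial fitted curve of increased nuclear translocation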; further: potency means the concentration at half of the fitted maximal effect); details: U2OS GR-GFP nuclear translocation, laser cytometry, 2 h
[7] = target: Glucocorticoid receptor (Homo sapiens) (UniProt P04150); experiment: GR-EFC Redistribution (AID 451; calls by dose curve; further: potency means the concentration at half of the fitted maximal effect); details: CHO-K1 GR-EFC translocation, beta-gal luminescence, 2 h
In short: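 CHO-K1 cells stably expressing nuclear-localized β-gal enzyme acceptor and GR fused C-terminally to the enzyme donor fragment; ligand-driven nuclear translocation restores β-gal by complementation. Compounds titrated up to 46 uM final, 2 h at 37 °C; luminescence read.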

[8] = target: Mitogen-activated protein kinase 10 (Mus musculus) (UniProt Q61831); experiment: JNK3 AlphaScreen Assay (AID 530); details: JNK3 lysate, c-Jun phosphorylation; series mostly up to 57.1 µM;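 further: kinase came from lysate of stimulated human HepG2 cells; signal reports phosphorylation of biotinylated GST-cJun 1-79 at Ser73 with 10 µM ATP; on the % scale 0 is the no-effect control and ±100 the full control effect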
In short: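 JNK3 came from HepG2 lysates pre-activated with IL-1beta and TNF-alpha and phosphorylated biotinylated GST-cJun (1-79) at 10 uM ATP, pH 7.6, room temperature. Compounds were titrated. AlphaScreen signal used anti-phospho-cJun (Ser73) antibody.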

[9] = target: Cytochrome P450 3A4 (Homo sapiens) (UniProt P08684); experiment: qHTS Assay for Activators of Cytochrome P450 3A4 (AID 885; active means well fitted curve in the direction sought with a large enough effect; an effect the other way counts as inactive or inconclusive; further: nearly all actives have a fitted effect of over 65% in size); details: recombinant CYP3A4, Luciferin-PPXE luminescence, 60 min; series mostly up to 57.1 µM
In short: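 20nM CYP3A4 + 25uM Luciferin-PPXE (=KM), 200mM KPO4; cpd 10 min RT; NADPH regen, 60 min RT; stop w/ detection buffer, 20 min; luminescence. Normalized to 57 uM ketoconazole.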

[10] = Confirmation and Secondary Assay for Modulators of Hemoglobin Beta Chain Splicing at IVS2 654 locus (AID 910; active means well fitted curve in the direction sought with a large enough effect; an effect the other way counts as inactive or inconclusive;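 further: per-well total GFP intensity by laser scanning cytometry after 2-day treatment; % of control where 0% means no effect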); details: HeLa EGFP-654 splicing reporter, GFP fluorescence, 48 h; series mostly up to 38.3 µM
In short: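 HeLa cells stably carrying EGFP interrupted by mutant beta-globin IVS2-654 intron (CMV-driven) were treated with compound for 2 days at 37C; corrected splicing was scored as total peak GFP intensity per well (488 nm excitation, 500-520 nm emission).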

[11] = Confirmation and Secondary Assay for Modulators of Hemoglobin Beta Chain Splicing at IVS2 705 locus (AID 930; active means well fitted curve in the direction sought with a large enough effect; an effect the other way counts as inactive or inconclusive;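 further: HeLa cells stably expressing the EGFP-705 splicing reporter; GFP fluorescence per well restored by corrected splicing of the IVS2-705 intron in EGFP; % of control where 0% means no effect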); details: HeLa EGFP-705 splicing reporter, GFP fluorescence, 48 h; series mostly up to 38.3 µM
In short: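 Splice-correction reporter: EGFP cDNA split by beta-globin intron 2 bearing the 705 mutation, stably in HeLa. Compound incubation 2 days, 37C; fluorescent objects 5-250 µm summed per well.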

[12] = qHTS Assay for Lipid Storage Modulators (AID 1519; calls by dose curve); details: Drosophila S3 cells, BODIPY lipid droplet/cell ratio, laser cytometry, cells loaded with oleic acid; for activity change, negative = inhibition: at 57.5 µM (top of the series)
In short: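 Cells seeded at 5,000 per well were treated with compounds over a concentration series and loaded with oleic acid (400 uM, as added). Lipid droplet fluorescence (488 nm excitation, 500-530 nm channel) was read by laser-scanning cytometry and normalized to 20 uM Triacsin C.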

[13] = Primary qHTS for small molecule stabilizers of the endoplasmic reticulum resident proteome: Secreted ER Calcium Modulated Protein (SERCaMP) assay (AID 1508630; active means well fitted curve in the direction sought with a large enough effect; an effect the other way counts as inactive or inconclusive; further: on the % scale 0 is the no-effect control and ±100 the full control effect); details: SH-SY5Y GLuc-SERCaMP (Gaussia luciferase released on ER calcium loss) secretion, thapsigargin, luminescence; series mostly up to 38.4 µM
In short: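 GLuc-SERCaMP-expressing SH-SY5Y cells, pretreated 16 h with compound, are challenged with thapsigargin to empty ER calcium stores; after 4 h, coelenterazine is added directly to the medium and luminescence is imaged.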

[14] = target: 3',5'-cyclic-AMP phosphodiesterase 4B (Homo sapiens) (UniProt Q07343); experiment: qHTS Assay for Inhibitors of PDE-IV (AID 607; active means well fitted activation curve with a large enough effect in the main read-out, with a control signal flat, not every such curve was filed as active; further: % of control where 0% means no effect); details: HEK293 ACTOne CNG channel cells, membrane potential fluorescence; series mostly up to 22.9 µM
In short: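 ACTOne HEK293 cells carry a modified cAMP-gated CNG channel and express endogenous PDE4; plated 1000 cells/well, compounds up to 22.9 uM final. Membrane-potential dye fluorescence (ex 535/em 590) was read; parental cells received 10 uM forskolin + 100 uM RO 20-1724.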

[15] = target: Ubiquitin carboxyl-terminal hydrolase 1 (Homo sapiens) (UniProt O94782); experiment: Inhibitors of USP1/UAF1: Pilot qHTS (AID 504865; active means well fitted curve in the direction sought with a large enough effect; an effect the other way counts as inactive or inconclusive; further: nearly all actives have a fitted effect of over 35% in size; further: potency means the concentration at half of the fitted maximal effect); details: purified USP1/UAF1, Ub-rhodamine cleavage fluorescence; series mostly up to 54.9 µM
In short: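 Enzyme-free wells gave the negative control, while test wells held 1nM USP1/UAF1 preincubated with compound for 15 min at room temperature. Ub-Rho at 150nM final started the reaction, and fluorescence at 480/540 nm was recorded kinetically.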

[16] = target: Cytochrome P450 3A4 (Homo sapiens) (UniProt P08684); experiment: qHTS Assay for Inhibitors and Substrates of Cytochrome P450 3A4 (AID 884; active means well fitted curve in the direction sought with a large enough effect; an effect the other way counts as inactive or inconclusive; further: potency means the concentration at half of the fitted maximal effect; nearly all actives have a fitted effect of over 50% in size); details: recombinant CYP3A4, Luciferin-PPXE luminescence; series mostly up to 57.1 µM
In short: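 20 nM human CYP3A4 with 25 uM Luciferin-PPXE (at KM) in 200 mM KPO4, preincubated 10 min with compound; NADPH regeneration started a 60 min RT reaction. Luciferin detected by luminescence, normalized to 57 uM ketoconazole as full inhibition.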

[17] = measured here: cell count channel max response
[18] = measured here: lipid channel max response

3',5'-cyclic-AMP phosphodiesterase 4B (Homo sapiens), sequence (Q07343 whole entry, looked up): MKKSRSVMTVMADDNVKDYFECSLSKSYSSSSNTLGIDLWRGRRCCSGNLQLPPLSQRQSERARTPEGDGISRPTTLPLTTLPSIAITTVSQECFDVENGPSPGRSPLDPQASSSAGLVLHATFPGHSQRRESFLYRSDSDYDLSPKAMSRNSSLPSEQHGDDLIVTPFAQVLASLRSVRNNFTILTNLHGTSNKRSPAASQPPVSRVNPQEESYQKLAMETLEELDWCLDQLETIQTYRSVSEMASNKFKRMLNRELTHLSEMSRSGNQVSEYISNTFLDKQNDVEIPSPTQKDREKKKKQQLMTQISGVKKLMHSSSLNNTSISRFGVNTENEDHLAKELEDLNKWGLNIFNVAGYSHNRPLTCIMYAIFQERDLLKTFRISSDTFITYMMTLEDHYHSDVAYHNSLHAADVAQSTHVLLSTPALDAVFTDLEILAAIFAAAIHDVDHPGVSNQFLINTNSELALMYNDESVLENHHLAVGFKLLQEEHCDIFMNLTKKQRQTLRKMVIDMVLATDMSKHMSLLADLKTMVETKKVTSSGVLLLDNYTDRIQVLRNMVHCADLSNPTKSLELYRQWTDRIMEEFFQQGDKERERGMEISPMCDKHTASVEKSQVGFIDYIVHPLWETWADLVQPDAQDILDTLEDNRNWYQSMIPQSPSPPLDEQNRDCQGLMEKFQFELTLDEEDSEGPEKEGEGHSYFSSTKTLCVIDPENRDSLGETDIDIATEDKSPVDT
Cytochrome P450 1A2 (Homo sapiens), sequence (P05177 whole entry, looked up): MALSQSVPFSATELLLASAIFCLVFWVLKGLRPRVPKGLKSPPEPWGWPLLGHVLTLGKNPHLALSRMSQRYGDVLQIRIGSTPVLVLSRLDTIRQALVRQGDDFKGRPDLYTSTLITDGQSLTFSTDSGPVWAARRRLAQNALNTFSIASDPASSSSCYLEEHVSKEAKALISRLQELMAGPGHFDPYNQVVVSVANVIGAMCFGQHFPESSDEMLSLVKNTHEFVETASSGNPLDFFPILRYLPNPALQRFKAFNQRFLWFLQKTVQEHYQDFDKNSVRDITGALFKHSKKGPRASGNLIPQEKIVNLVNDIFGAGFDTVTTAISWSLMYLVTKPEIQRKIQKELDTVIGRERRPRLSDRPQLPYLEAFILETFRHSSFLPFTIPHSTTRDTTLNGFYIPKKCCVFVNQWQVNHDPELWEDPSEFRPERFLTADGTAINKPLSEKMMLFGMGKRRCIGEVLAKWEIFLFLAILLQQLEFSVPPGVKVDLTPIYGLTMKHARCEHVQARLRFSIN
Ubiquitin carboxyl-terminal hydrolase 1 (Homo sapiens), sequence (O94782 whole entry, looked up): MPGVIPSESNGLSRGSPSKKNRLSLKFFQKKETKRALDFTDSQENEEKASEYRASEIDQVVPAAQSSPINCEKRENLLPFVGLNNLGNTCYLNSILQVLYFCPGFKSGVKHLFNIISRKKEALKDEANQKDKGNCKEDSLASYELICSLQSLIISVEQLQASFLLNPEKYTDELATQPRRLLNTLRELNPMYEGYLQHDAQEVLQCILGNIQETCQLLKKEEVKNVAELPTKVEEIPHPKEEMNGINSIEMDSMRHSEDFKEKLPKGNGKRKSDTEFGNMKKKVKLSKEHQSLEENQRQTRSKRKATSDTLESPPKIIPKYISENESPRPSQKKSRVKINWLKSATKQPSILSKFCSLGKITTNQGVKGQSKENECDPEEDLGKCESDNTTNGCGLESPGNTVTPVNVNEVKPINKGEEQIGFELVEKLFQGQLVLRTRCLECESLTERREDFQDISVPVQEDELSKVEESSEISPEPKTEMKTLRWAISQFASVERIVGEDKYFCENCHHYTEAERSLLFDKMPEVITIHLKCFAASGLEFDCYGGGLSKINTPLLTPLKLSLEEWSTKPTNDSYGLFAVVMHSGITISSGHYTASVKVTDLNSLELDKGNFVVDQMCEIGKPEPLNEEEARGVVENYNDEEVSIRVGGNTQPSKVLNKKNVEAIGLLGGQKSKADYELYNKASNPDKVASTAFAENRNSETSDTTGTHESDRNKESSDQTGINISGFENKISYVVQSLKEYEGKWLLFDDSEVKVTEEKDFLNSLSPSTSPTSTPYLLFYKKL
Cytochrome P450 3A4 (Homo sapiens), sequence (P08684 whole entry, looked up): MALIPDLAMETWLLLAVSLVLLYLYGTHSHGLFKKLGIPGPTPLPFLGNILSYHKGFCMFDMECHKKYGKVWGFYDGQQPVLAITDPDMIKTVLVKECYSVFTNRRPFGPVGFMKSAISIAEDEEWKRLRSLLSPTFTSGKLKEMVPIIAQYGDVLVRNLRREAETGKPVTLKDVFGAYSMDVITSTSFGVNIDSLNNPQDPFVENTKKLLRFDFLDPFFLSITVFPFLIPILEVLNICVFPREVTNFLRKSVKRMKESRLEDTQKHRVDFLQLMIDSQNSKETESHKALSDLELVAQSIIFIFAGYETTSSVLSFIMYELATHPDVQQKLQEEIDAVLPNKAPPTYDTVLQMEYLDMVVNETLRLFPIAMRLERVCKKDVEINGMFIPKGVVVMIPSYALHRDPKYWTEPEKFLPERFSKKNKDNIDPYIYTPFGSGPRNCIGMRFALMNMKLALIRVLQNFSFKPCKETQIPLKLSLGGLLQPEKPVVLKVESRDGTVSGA
Glucocorticoid receptor (Homo sapiens), sequence (P04150 whole entry, looked up, the tested form may be a part): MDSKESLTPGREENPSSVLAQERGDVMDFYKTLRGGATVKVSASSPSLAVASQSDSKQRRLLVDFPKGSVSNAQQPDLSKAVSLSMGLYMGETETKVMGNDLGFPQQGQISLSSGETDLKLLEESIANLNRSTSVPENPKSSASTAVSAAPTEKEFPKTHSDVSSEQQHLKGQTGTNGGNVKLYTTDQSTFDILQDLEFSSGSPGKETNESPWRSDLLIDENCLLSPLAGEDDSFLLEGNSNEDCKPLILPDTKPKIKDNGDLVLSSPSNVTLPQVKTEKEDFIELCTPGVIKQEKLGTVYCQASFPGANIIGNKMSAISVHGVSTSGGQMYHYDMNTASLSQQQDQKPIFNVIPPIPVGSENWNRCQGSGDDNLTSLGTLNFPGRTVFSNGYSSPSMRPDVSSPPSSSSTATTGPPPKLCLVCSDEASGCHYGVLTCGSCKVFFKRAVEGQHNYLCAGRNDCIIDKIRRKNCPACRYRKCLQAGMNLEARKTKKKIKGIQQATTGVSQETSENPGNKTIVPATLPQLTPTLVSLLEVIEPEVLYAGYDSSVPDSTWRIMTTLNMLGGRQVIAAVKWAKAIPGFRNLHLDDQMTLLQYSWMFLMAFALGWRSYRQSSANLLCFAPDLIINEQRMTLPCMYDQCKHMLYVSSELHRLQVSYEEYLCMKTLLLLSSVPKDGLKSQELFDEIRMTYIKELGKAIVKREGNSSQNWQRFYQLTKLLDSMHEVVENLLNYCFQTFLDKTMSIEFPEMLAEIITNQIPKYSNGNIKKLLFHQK
Lysosomal acid glucosylceramidase (Homo sapiens), sequence (P04062 whole entry, looked up): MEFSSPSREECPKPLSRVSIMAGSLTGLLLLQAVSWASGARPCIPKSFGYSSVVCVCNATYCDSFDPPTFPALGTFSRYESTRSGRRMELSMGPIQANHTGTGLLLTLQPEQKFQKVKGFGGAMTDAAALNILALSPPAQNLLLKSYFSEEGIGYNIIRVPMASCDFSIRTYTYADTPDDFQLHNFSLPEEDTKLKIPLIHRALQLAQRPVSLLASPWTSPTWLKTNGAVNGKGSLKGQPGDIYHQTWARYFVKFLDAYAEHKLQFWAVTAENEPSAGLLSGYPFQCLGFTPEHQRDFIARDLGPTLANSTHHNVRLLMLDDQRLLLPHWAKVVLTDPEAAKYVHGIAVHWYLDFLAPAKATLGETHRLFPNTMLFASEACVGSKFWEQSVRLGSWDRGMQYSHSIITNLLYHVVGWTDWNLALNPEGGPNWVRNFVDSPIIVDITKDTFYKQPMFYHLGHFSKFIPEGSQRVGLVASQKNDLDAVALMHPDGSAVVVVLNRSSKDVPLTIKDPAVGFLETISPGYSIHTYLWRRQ

Compound | Potency [1] | activity change, negative = inhibition [2] | Potency [3] | activity change, negative = inhibition [4] | activity, negative = inhibition [5] | Potency [6] | Potency [7] | outcome [8] | Potency [9] | outcome [10] | outcome [11] | activity change, negative = inhibition [12] | max response [12, 17] [%] | max response [12, 18] [%] | Potency [13] | Potency [14] | Potency [15] | Potency [16]
c1ccc(CNc2ccnc(-c3ccoc3)n2)cc1 | > 11.4 µM (inactive) | -4.42% (inactive) | 2.51 µM (active) | 4.39% (inactive) | 10.2% (inactive) | > 46 µM (inactive) | > 46 µM (inactive) | inactive | inactive | inactive | inactive | 9.38% (inactive) | 7.25 | 15 | inactive |  |  | 
COCC(=O)N1CCC2(CC1)CN(C(=O)Nc1ccc(OC)cc1)C2 | > 11.4 µM (inactive) | -2.15% (inactive) | inactive | 21.1% (inactive) | 2.17% (inactive) |  | > 46 µM (inactive) | inactive |  |  |  | 3.11% (inactive) | 23 | 29.3 | inactive | inactive |  | 
COCCNc1ccnc(-c2cccc(NS(C)(=O)=O)c2)n1 | > 11.4 µM (inactive) | -8.74% (inactive) | 2 µM (active) | 12.6% (inactive) | -1.1% (inactive) | > 46 µM (inactive) |  | inactive | inactive | inactive | inactive | 9.23% (inactive) | 14.8 | 25.9 | inactive | inactive | inactive | 
CNc1ccnc(-c2ccccc2C(F)(F)F)n1 | > 11.4 µM (inactive) | 1.92% (inactive) | 12.6 µM (active) | 5.43% (inactive) | -22.6% (inactive) |  | > 46 µM (inactive) | inactive | inactive | inactive |  | 4.06% (inactive) | 2.06 | 6.45 | inactive | inactive | inactive | 
c1ncc(-c2ccoc2)c(NC2CC2)n1 | > 11.4 µM (inactive) | 16.6% (inactive) | 15.8 µM (active) | 5.32% (inactive) | 4.55% (inactive) |  | > 46 µM (inactive) | inactive | inactive |  |  | 3.62% (inactive) | 21.6 | 22.6 | inactive | inactive | 28.2 µM (active) | 7.94 µM (active)
Cc1noc(C)c1C(=O)N1CCC2(CCN(C(=O)NC(C)C)CC2)CC1 | > 11.4 µM (inactive) | -3.73% (inactive) | 5.01 µM (active) | 5.4% (inactive) | 3.31% (inactive) |  | > 46 µM (inactive) | inactive |  |  |  | 4.44% (inactive) | 4.63 | 11.9 | inactive | inactive |  | 
COc1cccc(-c2cncnc2-n2ccnc2)c1 | > 11.4 µM (inactive) | 3.37% (inactive) | 0.1 µM (active) | -0.356% (inactive) | -1.78% (inactive) |  | > 46 µM (inactive) | inactive | inactive | inactive |  | 7.42% (inactive) | -2.24 | 4.82 | inactive | inactive | inactive | 0.316 µM (active)
